M1 ag = human M1 muscarinic receptor agonism | CHO-K1 hM1, Fluo-8 calcium fluorescence, agonist mode; 0% DMSO, 100% acetylcholine EC100 | activation, % at 3 µM | hit rate 0.33% among 360,000 | AID 588814;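 active means activation above the run's mean compound activation plus 3 SD, cut at about 16% in these data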;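 further: peak over basal fluorescence ratio within a 140 s kinetic read after compound addition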
Target sequence (P11229 whole entry, looked up): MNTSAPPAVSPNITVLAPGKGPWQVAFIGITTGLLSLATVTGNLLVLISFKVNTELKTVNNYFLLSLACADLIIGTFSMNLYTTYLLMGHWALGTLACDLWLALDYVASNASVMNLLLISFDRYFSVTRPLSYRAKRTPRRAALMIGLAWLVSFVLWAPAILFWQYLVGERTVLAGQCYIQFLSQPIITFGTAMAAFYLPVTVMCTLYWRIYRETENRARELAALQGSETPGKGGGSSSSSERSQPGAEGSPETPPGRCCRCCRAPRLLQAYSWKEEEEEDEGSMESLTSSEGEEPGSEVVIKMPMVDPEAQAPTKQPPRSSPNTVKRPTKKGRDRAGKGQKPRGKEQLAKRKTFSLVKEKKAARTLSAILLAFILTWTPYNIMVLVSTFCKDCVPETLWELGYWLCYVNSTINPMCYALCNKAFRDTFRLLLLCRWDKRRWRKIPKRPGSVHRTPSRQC
M1 antag = antagonists of human M1 muscarinic receptor; CHO-K1 hM1, Fluo-8 calcium fluorescence, ACh EC80 antagonist; inhibition, % at 3 µM; hit rate 1.3% among 360,000;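 active means percent inhibition above its own plate's cutoff, namely the mean of that plate's compound wells plus 3 SD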;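 further: peak over basal fluorescence ratio during 140 s after agonist addition; 0% = ACh EC80 plus DMSO and 100% = DMSO alone without agonist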
CHO-K1 Ca antag = counter-screen for M1 antagonists: effect in parental CHO-K1 cells. ATP-induced calcium, Fluo-8 fluorescence. inhibition, % at 3 µM. hit rate 0.6% among 360,000. AID 602250;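 active means inhibition above a per-plate cutoff, the plate's mean sample inhibition plus 3 SD, cut at about 24% in these data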;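 further: 0% = DMSO plus EC80 ATP and 100% = DMSO alone without ATP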
CHO-K1 Ca PAM = nonselective activator or artifact in parental CHO-K1 calcium assay; ATP EC20, Fluo-8 calcium fluorescence; 0% at ATP EC20, 100% at ATP max; activation, % at 3 µM; hit rate 0.02% among 360,000; AID 602247;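 active means activation above the run cutoff, the mean activation of all test compounds plus 3 SD, cut at about 40% in these data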;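 further: peak over basal fluorescence ratio in a 140 s read after ATP addition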
CHO-K1 Ca ag = counter-screen for M1 agonists: effect in parental CHO-K1 cells. Fluo-8 calcium fluorescence; scaled to maximal ATP response, vehicle zero. activation, % at 3 µM. hit rate 0.48% among 360,000. AID 602248; in the data active means activation above about 15%;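 further: untransfected CHO-K1 host cells lacking M1 receptor as counterscreen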
CHRM1 PAM = potentiates human M1 receptor response to acetylcholine; activation, % at 3 µM; P11229; AID 588819; CHO-K1 hM1, Fluo-8 calcium fluorescence, ACh EC20; 0% = ACh EC20, 100% = maximal ACh; hit rate 0.088% among 360,000; in the data active means activation above about 19%, passing the limit was not always enough
An asterisk follows results filed as active; x = no result shown. Rows were chosen to be rich in hits. Some 2.4% of all compounds tested hit in one or more screens of this group.

SMILES | M1 ag | M1 antag | CHO-K1 Ca antag | CHO-K1 Ca PAM | CHO-K1 Ca ag | CHRM1 PAM
CC1CN(C(=O)/C=C/c2ccccc2Cl)CC(C)O1 (stereo unspecified) | -4 | -10 | 4 | -3 | 0 | 8
O=C(CCCN=C1NS(=O)(=O)c2ccccc21)OCC(=O)c1ccccc1Cl | 1 | -4 | -5 | 13 | 6 | 9
O=C1CC(=C(c2ccccc2)c2ccccc2)C(=O)N1CCN1CCN(c2cccc(Cl)c2)CC1 | -5 | 7 | -1 | 2 | 1 | -1
O=C(Nc1nccs1)C1CCCN1/C=C/C(=O)C(F)(F)F (stereo unspecified) | -1 | -5 | -2 | 9 | 0 | 11
Cc1ccccc1NC(=O)C1CCCN(S(=O)(=O)c2ccc3c(c2)C(C)(C)C(=O)N3C)C1 (stereo unspecified) | -2 | -1 | 30* | -3 | 0 | 1
CC(=O)C[C@H](O)CC(=O)[C@@H]1OC(=O)CCCCCCCCc2ccccc21 | -4 | -1 | -10 | 20 | 0 | 1
O=C1c2cccc3c([N+](=O)[O-])ccc(c23)C(=O)N1c1nccs1 | -7 | 24* | 21 | -8 | 0 | -14
CSc1ccc(CN2CCC(Oc3ccc(C(=O)N4CCCC4)cc3)CC2)cc1 | -5 | 87* | -1 | 0 | 0 | -23
COc1ccccc1CNc1nc(NCCNC(C)=O)c2sccc2n1 | -8 | -19 | -4 | 18 | 1 | 5
O=C(NC1CC2CCCC(C1)N2Cc1ccccc1)C1CCCCC1 (stereo unspecified) | -5 | 38* | -10 | 28 | 0 | -18
C[C@H](O)[C@@H]1C(=O)N2CCc3ccc(N4CCN(C)CC4)cc3[C@@H]2C[C@@H]1N(C)C(=O)c1ccco1 | -6 | 7 | 1 | 3 | 9 | -1
O=C(O)c1cccc(-c2ccc(/C=N/Nc3ccc([N+](=O)[O-])cc3)o2)c1 | 17* | 27 | 20 | -7 | 18* | -9
O=C(Nc1ccc(S(=O)(=O)N2CCCCC2)cc1)c1ccccc1Cl | -4 | -11 | -10 | 21 | 2 | 11
CCC(C(=O)c1ccc2ncccc2c1)c1ccccc1 (stereo unspecified) | -10 | 35* | -2 | 14 | 4 | -27
CN(C(=O)C(Cl)Cl)C1CC2C=CC1C2 (stereo unspecified) | -4 | -13 | -8 | 21 | 16* | 12
COCCNC(=S)N1CCC2CC1c1c(Cl)cccc12 (stereo unspecified) | -9 | -11 | -22 | 35 | 1 | 4
CCOC(=O)N1CCN(C(=O)C2CCC(=O)N(CCCc3ccccc3)C2)CC1 (stereo unspecified) | -3 | -4 | -2 | -1 | 0 | -1
COc1cc(NC(=S)NC2CC(C)(C)NC(C)(C)C2)c(OC)cc1Cl | 36* | 2 | 7 | 9 | 0 | 4
CC(NC(=S)Nc1cccc(C(F)(F)F)c1)C(C)(C)C (stereo unspecified) | -2 | 46* | 14 | -2 | 13 | -17
COc1ccc(C(=O)N2CCN(S(=O)(=O)c3ccc(Cl)cc3)CC2)cc1OC | -5 | -7 | -7 | 20 | 2 | 8
COCCNC(=O)CN(C(=O)CCC(=O)Nc1ccccn1)c1cc(C)ccc1C | -2 | -22 | 8 | -6 | 0 | 19
C=Cc1ccc(Cn2c(C)c(C(=O)NCc3ccc4c(c3)OCCO4)sc2=O)cc1 | 0 | -1 | 5 | -10 | 1 | 1
CCn1nnnc1NCc1ccc(SC)cc1 | -9 | -5 | -2 | 15 | 0 | 0
COc1cc(OC)cc(C(=O)N2CCN(C3CCC(C)CC3)CC2)c1 (stereo unspecified) | -8 | 31* | 0 | -11 | 0 | -20
Cc1sc2ncnc(NCC(c3ccccc3)N(C)C)c2c1C (stereo unspecified) | -11 | 57* | 7 | -17 | 4 | -31
SMILES | M1 ag | M1 antag | CHO-K1 Ca antag | CHO-K1 Ca PAM | CHO-K1 Ca ag | CHRM1 PAM
Cc1ccccc1Cn1c(C)nc2ccccc21 | 0 | 39* | 29* | -24 | 10 | -17
O=C(c1ccco1)N1CCN(C(c2ccccc2Cl)c2nnnn2Cc2cccs2)CC1 (stereo unspecified) | 0 | 10 | 14 | 6 | 5 | -12
Cn1c(N)c(C(=O)CSc2nnc(-c3c[nH]c4ccccc34)n2C2CC2)c(=O)[nH]c1=O | -8 | 21 | 20 | -10 | 0 | -9
O=C1Nc2cc(C(F)(F)F)ccc2N2CCCCC12 (stereo unspecified) | -9 | -10 | -11 | 5 | 4 | 3
Cc1ccc2c(c1)[C@H]1[C@H](CO2)[C@H](c2ccccc2)[C@]2(C)C(=O)Nc3ccccc3C(=O)N12 | -9 | 86* | -9 | -5 | 0 | -38
COc1ccc(C(=O)COC(=O)CNS(=O)(=O)c2ccc(C)cc2)cc1 | -6 | 2 | -9 | 22 | 3 | 6
O=C(Cn1c(=O)cnc2ccccc21)NNC(=O)c1ccccc1Cl | -1 | -21 | -18 | 12 | 1 | 10
C[n+]1cccc(C(=O)NNC(=O)C23CC4CC(CC(C4)C2)C3)c1 | -7 | -15 | -13 | 23 | 0 | 16
COc1cccc(CN2CCN(Cc3cc(OC)c(OC)c(OC)c3)CC2)c1OC | -4 | -14 | -8 | 11 | 1 | 10
CCN1CCN(Cc2cccc(Oc3ccc(Cl)cc3)c2)CC1 | -8 | 54* | -9 | 19 | 3 | -21
O=S(=O)(Nc1ccc(Nc2ccccc2)cc1)c1ccc(F)cc1 | 0 | -10 | 24* | -26 | -1 | 9
COc1ccccc1NC(=O)CSc1nnc(C2CCCCC2)o1 | -2 | 11 | 24* | -9 | 0 | 1
O=C(O)CCCC(=O)Nc1ccn(-c2ccccc2)n1 | -2 | -23 | -1 | 13 | 0 | 5
O=[N+]([O-])c1cccnc1N1CCC(c2cc(-c3cccc(C(F)(F)F)c3)n[nH]2)CC1 | -7 | 22* | 6 | -4 | 0 | -14
O=[N+]([O-])c1cc([N+](=O)[O-])c(Oc2c(Cl)cccc2Cl)cc1NN1CCCCC1 | -4 | -4 | -8 | 7 | 1 | 3
FC(F)(F)c1nc2nc(Cl)c(Cl)nc2n1CCCN1CCOCC1 | -6 | -16 | -2 | -2 | 1 | 5
CCOc1ccc(NC(=O)CN(C)C(=O)C(C)N2C(=O)c3ccccc3C2=O)cc1OCC (stereo unspecified) | -4 | -8 | -3 | -4 | 1 | 0
N#CCC(=O)N/N=C/c1cc([N+](=O)[O-])ccc1N1CCOCC1 | -5 | 7 | 26* | -15 | 0 | -8
Cc1ccc2c(=O)c(CN3CCCCCC3)c(C)[nH]c2c1C | -11 | 72* | 2 | -21 | 0 | -21
CC(C)N(C(=O)[C@H]1C[C@H](CC(=O)NCCCn2ccnc2)C(=O)N2CCc3c([nH]c4ccc(Cl)cc34)[C@]12C)C(C)C | -11 | -14 | -19 | 17 | 0 | 5
CCc1cccc(NS(=O)(=O)c2csc(C(N)=O)c2)c1 | 1 | 24 | 8 | -3 | 16* | -15
CC1(Cc2ccc(Cl)c(Cl)c2)C(=O)Nc2c(Cl)ccc(Cl)c21 (stereo unspecified) | 2 | -16 | -17 | 26 | 0 | 13
CC(=O)c1ccc(OCc2cc(C(=O)N3CCC(c4ccncc4)CC3)no2)cc1 | 1 | 14 | 19 | -28 | 15* | -11
CC1CCN(C(C)C(=O)Nc2cc(S(=O)(=O)N3CCCCC3)ccc2Cl)CC1 (stereo unspecified) | -3 | -8 | -12 | 11 | 0 | 2
